Screening data as filed in PubChem.
ELG1 genotoxic = genotoxicity induction in ELG1-luciferase HEK293T cells | hit rate 1.3% among 330,000 | HEK293T ELG1-luciferase reporter, luminescence, 16 h | AID 504466 | Potency, µM (titrated, usually from 46 µM), for the others: top-dose activity change, positive = activation, hits mostly activators; note: % of control where 0% means no effect; nearly all actives have a fitted effect of over 60% in size
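ELG1-luciferase HEK293T cells, 2,000/well; compound pinned in; 16 hr, 37 °C, 5% CO2; ONE-Glo, 30 min RT; luminescence on CCD imager.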
Rab9 prom act = activators of Rab9 promoter | Huh7 Rab9 promoter-luciferase reporter, luminescence, 24 h | Potency, µM (series often up to 9.22 µM), inactives show top-dose activation, negative = inhibition, hits mostly activators | hit rate 2.8% among 320,000; note: % of control where 0% means no effect; nearly all actives have a fitted effect of over 60% in size
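Huh7 reporter line, Rab9 promoter upstream of luciferase. Compound exposure 24 h at 37 °C in reduced-serum medium with 10% FBS. Read-out: luminescence.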
FLuc modulator = firefly luciferase modulation, counter-screen for miR-21 project. Potency, µM (titrated, usually from 57.5 µM), for the others: top-dose activity change, negative = inhibition, usual class: inhibitors. P08659. hit rate 6.9% among 360,000. purified FLuc, Km substrates, luminescence inhibition;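 note: plate controls were vehicle for no effect and reference inhibitor for full effect; nearly all actives have a fitted effect of over 55% in size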
Target sequence (P08659 whole entry, looked up): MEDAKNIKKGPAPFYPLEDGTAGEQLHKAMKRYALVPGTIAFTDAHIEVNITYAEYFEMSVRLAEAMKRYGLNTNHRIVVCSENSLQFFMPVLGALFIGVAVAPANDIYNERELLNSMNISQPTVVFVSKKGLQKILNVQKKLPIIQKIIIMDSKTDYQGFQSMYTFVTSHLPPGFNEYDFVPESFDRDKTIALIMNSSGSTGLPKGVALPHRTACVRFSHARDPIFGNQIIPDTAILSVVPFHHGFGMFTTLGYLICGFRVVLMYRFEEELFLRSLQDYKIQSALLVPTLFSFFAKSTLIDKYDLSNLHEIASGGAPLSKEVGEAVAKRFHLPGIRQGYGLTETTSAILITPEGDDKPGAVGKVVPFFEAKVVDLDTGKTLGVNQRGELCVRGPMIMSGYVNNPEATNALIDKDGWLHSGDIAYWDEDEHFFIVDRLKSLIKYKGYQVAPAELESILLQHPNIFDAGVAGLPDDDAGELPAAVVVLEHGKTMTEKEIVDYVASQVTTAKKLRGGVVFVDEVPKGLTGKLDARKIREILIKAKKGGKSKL
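Biochemical qHTS of compounds, final roughly 60 µM downward over six points, against 10 nM purified firefly luciferase using Km concentrations of substrates (10 uM D-luciferin, 10 uM ATP) in Tris acetate pH 7.5 buffer; luminescence output.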
SMN2 splice enh = SMN2 splice variant enhancement; HEK293 SMN2-luciferase splicing reporter, luminescence, 30-36 h; Potency, µM (doses to about 46.1 µM), without a hit: top-dose activity change, positive = activation, hits mostly activators; hit rate 2.8% among 210,000; AID 1458; note: % of control where 0% means no effect; nearly all actives have a fitted effect of over 55% in size
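HEK293 cells carry an SMN2 […]–luciferase reporter in which exon 7 inclusion puts luciferase in frame. Cells were plated 10-12 h before compound addition, then incubated 30-36 h at 37C. ONE-Glo luminescence was read; sodium butyrate at 4.5 mM final served as control.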
NPC1 prom act = activators of NPC1 promoter | hit rate 2.4% among 320,000 | Huh7 NPC1 promoter luciferase reporter, 24 h | Potency, µM (series often up to 9.22 µM), for the others: at the top dose activation, actives largely listed as activators; note: % of control where 0% means no effect; nearly all actives have a fitted effect of over 60% in size
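Quantitative HTS used a cell-based reporter: Huh7 cells stably bearing the NPC1 promoter upstream of luciferase were treated with compounds for 24 h, and promoter activation was read as luminescence.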
* = called active by the depositor; ? = inconclusive; . = no result shown; [ ] = remark or other dose. An excerpt weighted towards active compounds, which were near 7.5% of everything screened. Calls come from the whole dose curve; as a rule, active = well fitted curve in the direction sought with a large enough effect; inconclusive = small, poorly fitted or top-dose-only effect, or another doubt; inactive = no such curve, though single readings can be large; an effect the other way counts as inactive or inconclusive. Potency is the fitted concentration of half-maximal effect.

SMILES	ELG1 genotoxic	Rab9 prom act	FLuc modulator	SMN2 splice enh	NPC1 prom act
Cc1ccnc(NC(=O)c2ccc(S(=O)(=O)N3CCC(C)CC3)cc2)c1	0.73µM*	-4%	6.7µM*	.	-2%
COc1ccc(-c2nc3ccccc3s2)cc1NC(=O)c1ccccc1OC	.	.	11µM*	?	.
Cc1nc(-c2ccccc2)sc1C(=O)O	9%	23%	?	?	19%
COC(=O)c1cc(-c2ccccc2)sc1N	?	26%	21µM*	-34%	25%
COc1ccccc1/C=N/NC(=O)c1cccc2ccccc12	-2%	-3%	-2%	.	-1%
Cc1ccc(C(=O)COC(=O)c2ccc(Br)o2)cc1C	4%	16%	11µM*	10%	2%
CCOc1cc(C(=O)Nc2cc(C)on2)cc(OCC)c1OCC	-10%	1%	6%	?	2%
COc1ccc(NC(=O)NNC(=O)c2cc(C3CC3)nc3ccccc23)c(OC)c1	-10%	9%	-4%	.	0%
CCc1ccc(C2=CC(c3cccc(C)c3)n3c(nc4ccccc43)N2)cc1 (stereo not given)	.	.	1.2µM*	.	.
COc1ccc(OC)c(C2=NOC(C(=O)Nc3cc(C)nn3-c3ccccc3)C2)c1 (stereo not given)	-1%	-2%	4%	12%	-5%
CC(C)C(=O)Nc1nnc(SCC(=O)N2c3ccccc3CC2C)s1 (stereo not given)	0%	-4%	2%	-3%	1%
O=C(O)/C=C/C(=O)Nc1ccc(-c2ccccc2)cc1	14%	28%	6.7µM*	21%	16%
O=c1[nH]c(-c2ccccn2)nc2ccccc12	?	?	24µM*	.	?
Cc1ccc(NC(=S)C2=C(O)c3ccccc3N(C)S2(=O)=O)cc1	-6%	5%	19µM*	-10%	0%
Clc1ccccc1-c1nc(-c2cccnc2)no1	.	.	3µM*	11µM*	.
Cc1c(C(=O)Nc2ccc(N3CCOCC3)cc2)cccc1[N+](=O)[O-]	-6%	-9%	3%	-4%	3%
CCCCNC(=S)NNC(=O)c1cc(-c2ccncc2)nc2ccccc12	0%	6%	9.5µM*	.	-1%
Cc1ccc(-n2cnnn2)cc1Cl	27%	-1%	-4%	-1%	-3%
O=C(Nc1nccs1)c1cc2c(s1)CCCCC2	.	0.79µM*	0.085µM*	-66%	1µM*
CC(=O)Oc1oc(-c2ccccc2)nc1C=Nc1ccc(N(C)C)cc1	-6%	0%	2%	.	0%
NC(=O)CCN(C(=O)c1cccc(S(=O)(=O)N2CCc3ccccc32)c1)c1ccccc1	-3%	-6%	4%	.	-4%
CCN(CC)CCCCn1c(-c2ccccc2)nc2c(NC3CCCCC3)nc(C)nc21	.	.	.	-18%	.
COCC(C)n1c(C)cc(C(=O)CSc2nc(C)c(C)c(C)n2)c1C (stereo not given)	-4%	-7%	-19%	.	-7%
Cc1ccc(CN(C(=O)c2cc3ccccc3oc2=O)C2CCS(=O)(=O)C2)cc1 (stereo not given)	23%	?	17µM*	4%	?
CCOc1ccc2nc(SCC(=O)c3ccccc3)sc2c1	18µM*	29%	15µM*	16%	16%
SMILES	ELG1 genotoxic	Rab9 prom act	FLuc modulator	SMN2 splice enh	NPC1 prom act
COc1ccc(NC(=O)CC(C)S(=O)(=O)c2ccc3c(c2)NC(=O)CO3)cc1OC (stereo not given)	.	.	2%	.	.
Cc1ccc2c(c1)N(C(=O)c1ccc(F)cc1)C(C)(C)CC2(C)c1ccccc1 (stereo not given)	.	.	-2%	-6%	.
COc1ccc(Nc2ccccc2C(=O)O)cc1	10%	9%	0%	4%	8%
CN(C)c1ccc(/C=C/C(=O)c2ccc3c(c2)OCCO3)cc1[N+](=O)[O-]	17%	13%	9.5µM*	-17%	10%
O=C(/C=C/c1cccs1)NC(=S)Nc1ccccc1	1%	?	27µM*	15%	19%
CC(C)(CNC(=O)c1ccc(Br)o1)N1CCOCC1	-1%	-3%	-5%	.	0%
Cc1cc(N/C=C/C(=O)c2cccs2)ccc1F	2.9µM*	4µM*	0.95µM*	14µM*	?
CCC(=O)N1c2ccc(S(=O)(=O)NCCc3ccc(C)cc3)cc2CC1C (stereo not given)	-2%	-2%	-2%	.	2%
CN(CC(=O)Nc1ccc(S(=O)(=O)N(C)C)cc1)Cc1ccc(C(F)(F)F)cc1	-6%	0%	-3%	-9%	-4%
COc1ccccc1CNC(=O)[C@H](C)N1C(=O)N2CCc3c([nH]c4ccccc34)[C@@]2(C)C1=O	-2%	2%	2%	.	-8%
Cc1cc(Br)ccc1OCC(=O)NNC(=O)c1cnccn1	-4%	1%	17µM*	-4%	-1%
CCCCNc1nc2c(-c3cccc(Br)c3)nnn2c2ccccc12	.	.	1%	0%	.
Cc1ccc(OCC(=O)O/N=C(\N)c2ccncc2)cc1C	18%	?	?	.	17%
Cc1cc(=O)[nH]c(SCC(=O)N2C(C)CCCC2C)n1 (stereo not given)	6%	3%	0%	.	0%
COc1ccc(C(=O)c2sc(Nc3ccccc3F)nc2N)cc1	?	2.2µM*	11µM*	.	2.8µM*
COc1ccc(OCC(=O)Nc2ccc3c(c2)OCO3)cc1	22%	14%	?	.	11%
Cn1c(N)c(S(=O)(=O)NCc2ccc(Cl)cc2)c(=O)n(C)c1=O	2%	0%	-1%	0%	2%
Cc1cnc(C(=O)OCC(=O)Nc2ccc(OCc3ccccc3)cc2)cn1	?	2.5µM*	?	.	2.8µM*
CCC(C)NC(=O)Cn1c(-c2cccs2)cc2cc(Cl)ccc21 (stereo not given)	.	.	0%	.	.
C#CCOCCOCCOCCNc1nc(N2CCN(C(=O)[C@H]([C@@H](C)CC)n3cc([C@@H](N)CC(C)C)nn3)CC2)nc(N2CCN(C(=O)[C@H](Cc3ccc(O)cc3)n3cc([C@@H](N)CC(C)C)nn3)CC2)n1	5%	-1%	0%	.	-3%
CCCN1CCC(=O)N([C@H](CSc2ccc(C)cc2)c2ccccc2)CC1	11%	?	15µM*	.	?
O=C(NC(=S)Nc1ccc2c(c1)OCCO2)c1cccc2ccccc12	16%	22%	15µM*	?	12%
CC(=O)Oc1ccc(/C=C2/CCc3ccccc3C2=O)cc1	?	15%	0.6µM*	.	-4%
Cc1ccc(NC(=O)Cn2nc3c(cc2=O)CCCC3)cc1Cl	.	.	5%	.	.
COc1ccc(NC(=O)N2CCCC2C(=O)Nc2ccc(C)cc2)cc1 (stereo not given)	-2%	-3%	1%	-1%	-4%
SMILES	ELG1 genotoxic	Rab9 prom act	FLuc modulator	SMN2 splice enh	NPC1 prom act
Cc1c(C(=O)N(CCO)Cc2ccccc2)oc2c(F)cccc12	?	?	17µM*	.	?
CC(C)Cn1cc(C(=O)NCC2CCCO2)c2c3ccccc3n(C)c2c1=O (stereo not given)	0%	-8%	?	2%	-3%
CCCCc1ccc(-c2nc(-c3ccncc3)no2)cc1	23µM*	0.35µM*	1.9µM*	13µM*	0.45µM*
CC1(C)CC(=O)c2sc(NC(=O)C3COc4ccccc4O3)nc2C1 (stereo not given)	21µM*	?	?	13µM*	25%
COc1ccc(N2Cc3ccccc3C2)cc1Cl	21µM*	?	?	?	19%
CN(C)S(=O)(=O)c1ccc(C(=O)NCCOc2ccc(F)cc2)cc1	13µM*	?	?	20%	26%
